Experimental data reported in PubChem BioAssay AID1159580 (chemical genetic matrix, 2015).
Out of some 5,500 compounds screened, about 2,000 (36%) were called active. Another 18% or so got no clear call; they are omitted. This is one part of the list. Values without a mark were called inactive. Cut-off read from the data, not from the text of the source: active = normalized growth mostly below about 0.91 (no sharp cut-off); inconclusive = no clear call, values can overlap the other calls; inactive = mostly above about 0.92.

Assay: chemical genetic growth profiling, strain panel (AID 1159580);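 note: tested at 20 µM; growth read once vehicle control cultures reached saturation at 30 °C; 1 = growth at the plate median or of vehicle wells; lower values mean less growth of the strain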
Settings: growth OD
[1] = S. cerevisiae deletion strains, locus YAL013W, strain DEP1, stronger effect = lower value
[2] = S. cerevisiae deletion strains, locus YBR229C, strain ROT2, stronger effect = lower value
[3] = S. cerevisiae deletion strains, locus YDL101C, strain DUN1, stronger effect = lower value
[4] = S. cerevisiae deletion strains, locus YDL134C, strain PPH21, stronger effect = lower value
[5] = S. cerevisiae deletion strains, locus YDR150W, strain NUM1, stronger effect = lower value
[6] = S. cerevisiae deletion strains, locus YEL061C, strain CIN8, stronger effect = lower value
[7] = S. cerevisiae deletion strains, locus YGR078C, strain PAC10, stronger effect = lower value
[8] = S. cerevisiae deletion strains, locus YHR030C, strain SLT2, stronger effect = lower value
[9] = S. cerevisiae deletion strains, locus YHR087W, strain rtc3, stronger effect = lower value
[10] = S. cerevisiae deletion strains, locus YJR043C, strain POL32, stronger effect = lower value
[11] = S. cerevisiae deletion strains, locus YJR075W, strain HOC1, stronger effect = lower value
[12] = S. cerevisiae deletion strains, locus YLR039C, strain RIC1, stronger effect = lower value
[13] = S. cerevisiae deletion strains, locus YLR058C, strain SHM2 (second series), stronger effect = lower value
[14] = S. cerevisiae deletion strains, locus YLR085C, strain ARP6, stronger effect = lower value
[15] = S. cerevisiae deletion strains, locus YLR262C, strain YPT6, stronger effect = lower value
[16] = S. cerevisiae deletion strains, locus YML094W, strain GIM5, stronger effect = lower value
[17] = S. cerevisiae deletion strains, locus YMR219W, strain ESC1, stronger effect = lower value
[18] = S. cerevisiae deletion strains, locus YMR263W, strain SAP30, stronger effect = lower value
[19] = S. cerevisiae deletion strains, locus YNL153C, strain GIM3, stronger effect = lower value
[20] = S. cerevisiae deletion strains, locus YNL298W, strain CLA4 (second series), stronger effect = lower value
[21] = S. cerevisiae deletion strains, locus YNL322C, strain KRE1, stronger effect = lower value
[22] = S. cerevisiae deletion strains, locus YNR030W, strain Alg12, stronger effect = lower value
[23] = S. cerevisiae deletion strains, locus YOL006C, strain TOP1, stronger effect = lower value
[24] = S. cerevisiae deletion strains, locus YPL055C, strain LGE1, stronger effect = lower value
[25] = S. cerevisiae deletion strains, locus YPL241C, strain CIN2, stronger effect = lower value
[26] = S. cerevisiae deletion strains, locus YPR135W, strain CTF4, stronger effect = lower value
[27] = S. cerevisiae deletion strains, locus YCL061C, strain MRC1, stronger effect = lower value

Q: For `FC(F)(F)Oc1ccccc1-c1nnc(-c2ccc(Cl)cc2)o1`, which normalized growth [1] is on record?
A: 0.946

Q: And the normalized growth [2]?
A: 0.968

Q: And the normalized growth [3]?
A: 0.971

Q: And the normalized growth [4]?
A: 0.963

Q: And the normalized growth [5]?
A: 0.912

Q: What about the normalized growth [6] of the same compound?
A: 0.931

Q: And the normalized growth [7]?
A: 0.934

Q: And the normalized growth [8]?
A: 0.442 (active)

Q: What about the normalized growth [9] of the same compound?
A: 0.924

Q: What about the normalized growth (S. cerevisiae deletion strains, locus YJL187C, strain SWE1, stronger effect = lower value) of the same compound?
A: 0.957

Q: What about the normalized growth [10] of the same compound?
A: 0.975

Q: What about the normalized growth [11] of the same compound?
A: 0.87 (active)

Q: What about the normalized growth (S. cerevisiae deletion strains, locus YKL190W, strain CNB1, stronger effect = lower value) of the same compound?
A: 0.9 (active)

Q: And the normalized growth [12]?
A: 0.874

Q: What about the normalized growth [13] of the same compound?
A: 0.95

Q: What about the normalized growth [14] of the same compound?
A: 0.68 (active)

Q: And the normalized growth [15]?
A: 0.963

Q: What about the normalized growth [16] of the same compound?
A: 0.878

Q: And the normalized growth [17]?
A: 0.966

Q: What about the normalized growth [18] of the same compound?
A: 0.948

Q: And the normalized growth [19]?
A: 0.976

Q: What about the normalized growth [20] of the same compound?
A: 0.872

Q: And the normalized growth [21]?
A: 0.944

Q: And the normalized growth [22]?
A: 0.837 (active)

Q: And the normalized growth [23]?
A: 0.767

Q: What about the normalized growth [24] of the same compound?
A: 0.851

Q: What about the normalized growth [25] of the same compound?
A: 0.852 (active)

Q: What about the normalized growth [26] of the same compound?
A: 0.73

Q: What about the normalized growth (S. cerevisiae strains, strain wild type, stronger effect = lower value) of the same compound?
A: 0.94

Q: Which normalized growth [1] does the source give for `O=S(=O)(NCC1CC1)c1ccc(F)c(Cl)c1` here?
A: 1

Q: And the normalized growth [2]?
A: 1

Q: And the normalized growth [27]?
A: 0.999

Q: What about the normalized growth [3] of the same compound?
A: 0.994

Q: What about the normalized growth [4] of the same compound?
A: 1.01

Q: What about the normalized growth [5] of the same compound?
A: 0.945

Q: What about the normalized growth [6] of the same compound?
A: 1

Q: What about the normalized growth [7] of the same compound?
A: 1

Q: And the normalized growth [8]?
A: 0.969

Q: And the normalized growth [9]?
A: 1.02

Q: What about the normalized growth [10] of the same compound?
A: 0.997

Q: And the normalized growth [11]?
A: 1.01

Q: What about the normalized growth [12] of the same compound?
A: 1.06

Q: And the normalized growth [13]?
A: 1

Q: What about the normalized growth [14] of the same compound?
A: 1

Q: And the normalized growth [15]?
A: 1

Q: And the normalized growth [16]?
A: 1.01

Q: What about the normalized growth [17] of the same compound?
A: 1

Q: What about the normalized growth [18] of the same compound?
A: 1

Q: What about the normalized growth [19] of the same compound?
A: 1

Q: What about the normalized growth [20] of the same compound?
A: 1.03

Q: And the normalized growth [21]?
A: 0.995

Q: And the normalized growth [22]?
A: 0.996

Q: What about the normalized growth [23] of the same compound?
A: 1.05

Q: What about the normalized growth [24] of the same compound?
A: 1.02

Q: And the normalized growth [25]?
A: 0.99

Q: What about the normalized growth [26] of the same compound?
A: 1.02

Q: Which results are given for `O=S(=O)(NCc1ccc2c(c1)OCO2)c1ccc(F)c(Cl)c1`?
A: normalized growth [1]: 0.98; normalized growth [2]: 0.94; normalized growth [27]: 0.977; normalized growth [3]: 0.925; normalized growth [5]: 0.913; normalized growth [6]: 0.965; normalized growth [7]: 0.96; normalized growth [8]: 0.779; normalized growth [9]: 0.948; normalized growth [10]: 0.968; normalized growth [11]: 0.937; normalized growth [12]: 0.757 (active); normalized growth [13]: 0.951; normalized growth [14]: 0.991; normalized growth [15]: 0.683 (active); normalized growth [16]: 1; normalized growth [17]: 0.962; normalized growth [18]: 0.965; normalized growth (S. cerevisiae deletion strains, locus YNL128W, strain TEP1, stronger effect = lower value): 0.957; normalized growth [19]: 0.971; normalized growth [20]: 0.943; normalized growth [21]: 0.967; normalized growth [22]: 0.954; normalized growth [23]: 0.843; normalized growth [24]: 0.995; normalized growth [25]: 0.998; normalized growth [26]: 0.784
